From PubChem BioAssay (Tox21) come the findings set out here.

A short description of assay [1]: qHTS RealTime-Glo MT Cell Viability Assay in HEK293 cells - 0 hour (AID 1224880). Note: top concentration of the series differs between compounds; nearly all actives have a fitted effect of over 45% in size. The gist of the method: (§1)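 Kinetic, non-lysing viability readout. Seed HEK293 (600/well) with reagent, incubate 5 h at 37 C/5% CO2, pin 23 nL compound in DMSO, incubate at 37 C, read luminescence at 0, 8, 16, 24, 32, 40 h.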
Assay [2] in a line: A CellTox Green Cytotoxicity Assay to monitor cytotoxicity in HEK293 cells - 32 hour (AID 1224881). Note: nearly all actives have a fitted effect of over 40% in size. Note: potency is the fitted concentration of half-maximal effect. The essentials: (§2)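 Real-time, in one plate: 600 HEK293 cells/well with dead-cell DNA dye, pinned compound after 5 h, 37 C incubation over 40 h; viable cells give no appreciable fluorescence.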
Assay [3] can be described thus: A CellTox Green Cytotoxicity Assay to monitor cytotoxicity in HepG2 cells - 0 hour (AID 1224882). Note: nearly all actives have a fitted effect of over 35% in size. Note: potency is the fitted concentration of half-maximal effect. The essentials:
(§3)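 Cytotoxicity was tracked as dead-cell DNA fluorescence in HepG2 cells treated with test compounds at 37 C; each time-point value comes from one kinetic series spanning 0, 8, 16, 24, 32 and 40 h.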

The nature of assay [4]: A CellTox Green Cytotoxicity Assay to monitor cytotoxicity in HEK293 cells - 8 hour (AID 1224884). Note: nearly all actives have a fitted effect of over 35% in size. Note: potency is the fitted concentration of half-maximal effect. The gist of the method: as §2
The nature of assay [5]: qHTS RealTime-Glo MT Cell Viability Assay in HepG2 cells - 16 hour (AID 1224885). Note: nearly all actives have a fitted effect of over 50% in size. The essentials:
(§4)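 Viability was tracked continuously by NanoLuc luminescence from prosubstrate reduced by living HepG2 cells, at successive time points over 40 h of compound exposure. Cells with reagent were preincubated 5 h at 37 °C before compound addition.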
For orientation: qHTS replaces the single test concentration by a dilution series.

Assay [6] is described as follows: qHTS RealTime-Glo MT Cell Viability Assay in HEK293 cells - 24 hour (AID 1224886). Note: nearly all actives have a fitted effect of over 50% in size. Note: potency is the fitted concentration of half-maximal effect. The essentials:
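Viability tracked continuously by luminescence as live cells reduce a prosubstrate for NanoLuc; HEK293 cells preincubated 5 h, compound-treated at 37 C, and read at 0, 8, 16, 24, 32 and 40 h.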

Assay [7] is described as follows: qHTS RealTime-Glo MT Cell Viability Assay in HEK293 cells - 8 hour (AID 1224887). Note: top concentration of the series differs between compounds; nearly all actives have a fitted effect of over 50% in size. The gist of the method: as §1
The nature of assay [8]: A CellTox Green Cytotoxicity Assay to monitor cytotoxicity in HEK293 cells - 16 hour (AID 1224888). Note: nearly all actives have a fitted effect of over 35% in size. The gist of the method:
as §2

Assay [9] can be described thus: qHTS RealTime-Glo MT Cell Viability Assay in HepG2 cells - 0 hour (AID 1224889). Note: nearly all actives have a fitted effect of over 50% in size. The essentials: as §4
Assay [10] in a line: A CellTox Green Cytotoxicity Assay to monitor cytotoxicity in HepG2 cells - 8 hour (AID 1224890). Note: nearly all actives have a fitted effect of over 45% in size. Note: potency is the fitted concentration of half-maximal effect. The essentials:
as §3

The nature of assay [11]: qHTS assay to identify small molecule antagonists of the estrogen receptor alpha (ER-alpha) signaling pathway using the BG1 cell line in the presence of 0.1 nM 17-beta-estradiol - cell viability counter screen (AID 1259241). Note: nearly all actives have a fitted effect of over 40% in size. The essentials: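 CellTiter-Fluor read (30 min, 37C) on ER-alpha/ERE-luc VM7Luc4E2 cells; 22 hr compound treatment; agonist 0.1 nM E2 final; same-well multiplex.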

Assay [12] can be described thus: qHTS assay to identify small molecule antagonists of the androgen receptor (AR) signaling pathway using the MDA cell line in the presence of 0.5 nM R1881 - cell viability counter screen (AID 1259242). Note: nearly all actives have a fitted effect of over 45% in size. The gist of the method:
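Cells seeded at 3,000/well and allowed 5 hr at 37C, 0% CO2 before compound transfer and R1881 (0.5 nM final) addition; 16 hr later, live-cell protease fluorescence indicated cytotoxicity.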

A short description of assay [13]: qHTS assay to identify small molecule HDAC inhibitors (AID 1259364).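 Note: wild-type HCT-116 cells with endogenous class I/II HDAC activity; top concentration of the series differs between compounds; nearly all actives have a fitted effect of over 45% in size.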 The gist of the method: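 HCT-116 wt cells, 1,500/well, overnight attach. Compounds (DMSO) 2 h, 37 °C. HDAC-Glo I/II, 30 min RT. Luminescence.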
A short description of assay [14]: qHTS assay to identify small molecule HDAC inhibitors - cell viability counter screen (AID 1259365). The essentials:
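To flag cytotoxic hits, 1,500 wild-type HCT-116 cells per well, plated the day before, receive test compounds for 2hr at 37 C before CellTiter-Glo reagent and a luminescence read.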

Assay [15] is described as follows: qHTS assay to identify small molecule agonists of the sonic hedgehog signaling (Shh) pathway - cell viability counter screen (AID 1259366). Note: nearly all actives have a fitted effect of over 50% in size. The gist of the method: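 Fluorescence from CellTiter-Fluor reports live cells in this counter screen. NIH/3T3-derived Gli1-Luc reporter cells receive test compounds for 24hr at 37C; reagent goes in at 23hr.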
Assay [16] is described as follows: qHTS assay to identify small molecule antagonists of the sonic hedgehog signaling (Shh) pathway - cell viability counter screen (AID 1259367). Note: nearly all actives have a fitted effect of over 55% in size. The gist of the method:
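Viability was read by CellTiter-Fluor fluorescence in the same wells, reagent added 23 hr into compound treatment and incubated 1 hr at 37C. The 3T3 Gli1-Luc reporter cells (2,000/well) received conditioned medium after compound and ran 24 hr.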

Assay [17] has as its target Estrogen receptor (Homo sapiens) (UniProt P03372). The assay can be described thus: qHTS assay to identify small molecule antagonists of the estrogen receptor alpha (ER-alpha) signaling pathway using the BG1 cell line in the presence of 0.1 nM 17-beta-estradiol (AID 1259244). Note: nearly all actives have a fitted effect of over 50% in size. Note: potency is the fitted concentration of half-maximal effect. The gist of the method: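 Luciferase signal from VM7Luc4E2 ERE-reporter cells, co-dosed with test compound and 0.1 nM final 17beta-estradiol for 22 h, read with ONE-Glo.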

The target of assay [18] is Androgen receptor (Homo sapiens) (UniProt P10275). Nature of the assay: qHTS assay to identify small molecule antagonists of the androgen receptor (AR) signaling pathway using the MDA cell line in the presence of 0.5 nM R1881 (AID 1259243). Note: nearly all actives have a fitted effect of over 50% in size. The essentials: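 Luminescence from an AR/GR-responsive MMTV-luciferase construct in MDA-kb2 breast carcinoma cells, read 30 min after ONE-Glo, following 16 hr co-treatment with compounds and 0.5 nM R1881.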
Sequence of Androgen receptor (Homo sapiens) (P10275 whole entry, looked up): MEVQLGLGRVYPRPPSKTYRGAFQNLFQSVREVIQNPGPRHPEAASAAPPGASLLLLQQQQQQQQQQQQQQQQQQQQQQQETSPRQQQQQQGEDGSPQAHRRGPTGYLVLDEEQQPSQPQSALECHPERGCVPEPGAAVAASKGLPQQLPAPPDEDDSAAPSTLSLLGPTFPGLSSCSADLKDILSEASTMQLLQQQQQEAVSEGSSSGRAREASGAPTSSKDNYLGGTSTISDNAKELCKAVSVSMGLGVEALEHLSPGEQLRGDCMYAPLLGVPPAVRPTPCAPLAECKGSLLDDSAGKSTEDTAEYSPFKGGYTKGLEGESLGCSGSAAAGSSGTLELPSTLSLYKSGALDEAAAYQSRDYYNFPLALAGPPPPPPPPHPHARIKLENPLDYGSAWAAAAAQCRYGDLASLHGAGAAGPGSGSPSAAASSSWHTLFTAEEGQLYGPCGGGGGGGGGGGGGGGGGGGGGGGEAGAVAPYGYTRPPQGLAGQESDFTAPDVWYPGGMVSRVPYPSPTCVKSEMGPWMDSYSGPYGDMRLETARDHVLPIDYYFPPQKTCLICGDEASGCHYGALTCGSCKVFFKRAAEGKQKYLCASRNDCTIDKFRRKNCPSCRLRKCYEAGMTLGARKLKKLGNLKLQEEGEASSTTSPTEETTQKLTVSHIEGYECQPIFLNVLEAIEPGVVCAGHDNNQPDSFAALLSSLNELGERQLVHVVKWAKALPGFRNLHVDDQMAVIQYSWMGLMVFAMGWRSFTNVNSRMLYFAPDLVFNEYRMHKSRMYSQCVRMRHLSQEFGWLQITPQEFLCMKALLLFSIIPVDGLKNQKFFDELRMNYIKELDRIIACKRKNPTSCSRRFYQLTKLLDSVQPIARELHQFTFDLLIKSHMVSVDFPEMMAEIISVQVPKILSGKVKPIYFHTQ

Inconclusive results are not listed. Where a structure was tested more than once in an assay, its records may differ in their call. Calls of active or inactive are those of the source. Calls come from the whole dose curve; as a rule, active = well fitted curve in the direction sought with a large enough effect in the repeat runs; inconclusive = weak or mixed curves; inactive = no such curve, though single readings can be large; an effect the other way counts as inactive or inconclusive.

Sequence of Estrogen receptor (Homo sapiens) (P03372 whole entry, looked up): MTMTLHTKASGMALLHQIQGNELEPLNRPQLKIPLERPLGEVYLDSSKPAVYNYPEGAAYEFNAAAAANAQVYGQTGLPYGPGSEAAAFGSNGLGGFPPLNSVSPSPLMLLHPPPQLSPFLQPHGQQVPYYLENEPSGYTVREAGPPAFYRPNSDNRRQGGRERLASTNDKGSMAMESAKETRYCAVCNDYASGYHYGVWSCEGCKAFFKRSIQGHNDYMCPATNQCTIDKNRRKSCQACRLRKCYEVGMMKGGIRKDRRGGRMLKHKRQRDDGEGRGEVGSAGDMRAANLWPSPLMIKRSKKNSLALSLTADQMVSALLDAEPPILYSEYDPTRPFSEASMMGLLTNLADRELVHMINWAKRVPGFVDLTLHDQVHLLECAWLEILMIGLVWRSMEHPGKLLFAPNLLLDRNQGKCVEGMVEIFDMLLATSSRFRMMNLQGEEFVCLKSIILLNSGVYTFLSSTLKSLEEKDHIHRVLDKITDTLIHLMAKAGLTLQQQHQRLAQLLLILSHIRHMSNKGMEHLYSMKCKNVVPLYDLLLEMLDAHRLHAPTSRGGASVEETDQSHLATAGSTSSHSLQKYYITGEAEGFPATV

For `N#CCCCl`, the Potency result in assay [1], in assay [2], in assay [3], in assay [4], in assay [5] and in assay [6] was “inactive” each time. In addition, the Potency result in [7], in [8], in assay [9], in [10], in [11] and in [12] was “inactive” each time. Also, the Potency entry in assay [13], in [15] and in assay [16] was “inactive” throughout. Moreover, the outcome in assay [14] was inactive.
For the molecule `S=C1NCCN1`, the Potency entry in assay [1], in [2], in assay [3], in assay [4], in assay [5] and in assay [6] was “inactive” in each case. For the same molecule, the Potency entry in assay [7], in assay [8], in assay [9], in assay [10], in assay [11] and in [12] was “inactive” throughout. Besides, the Potency entry in [15] and in assay [16] was “inactive” throughout. Moreover, in [14], the molecule was classed as inactive.
With `CCCCN(CCCC)N=O`, the Potency result in assay [1], in [2], in assay [3], in [4], in assay [5] and in [6] was “inactive” each time. Also, the Potency entry in [7], in assay [8], in [9], in [10], in assay [11] and in [12] was “inactive” in each case. Also, the Potency entry in [17], in [13], in assay [15] and in assay [16] was “inactive” each time. The molecule was classed as inactive in assay [14].
Consider `Nn1cnnc1`, for which the Potency result in assay [1], in [2], in assay [3], in assay [4], in assay [5] and in assay [6] was “inactive” in each case. Moreover, the Potency result in [7], in assay [8], in assay [9], in assay [10], in assay [11] and in assay [12] was “inactive” in each case. In addition, the Potency result in [17], in assay [15] and in assay [16] was “inactive” each time. Further, in assay [14], the outcome was inactive.
Consider `NC(=S)Nc1ccccc1`, for which the Potency result in assay [1], in [5], in assay [7], in assay [9], in assay [11] and in assay [12] was “inactive” throughout. Further, the Potency result in assay [15] and in [16] was “inactive” in each case. Besides, the Potency in [2] is 49.8 µM (active) and inactive; in assay [3] it was 49.8 µM (active) and inactive; in assay [4] it was 49.8 µM (active) and inactive; in [6], 8.86 µM (active) and inactive; in assay [10], 55.9 µM (active) and inactive; in [17], 27.8 µM (active) and inactive. In addition, in [14], the molecule was classed as inactive.
On to `Cc1cc(Cl)ccc1OCCCC(=O)O`, for which the Potency result in assay [1], in assay [2], in assay [3], in assay [4], in assay [5] and in assay [6] was “inactive” throughout. The Potency result in assay [7], in assay [8], in [9], in assay [10], in assay [11] and in assay [12] was “inactive” each time. Also, the Potency entry in assay [18], in assay [13], in assay [15] and in [16] was “inactive” in each case. Also, the molecule was called inactive in assay [14].
With `O=C1C=CC(=O)C=C1`, the Potency result in [1], in assay [2], in [3], in assay [4], in assay [5] and in assay [6] was “inactive” throughout. Besides, the Potency entry in assay [7], in assay [8], in assay [9], in [10], in [11] and in assay [12] was “inactive” each time. The Potency entry in assay [13], in [15] and in assay [16] was “inactive” each time. In addition, the molecule was called inactive in [14].
With `CC(C)(C)c1ccccc1O`, the Potency result in [1], in [3], in [4], in assay [5], in assay [6] and in assay [7] was “inactive” each time. The Potency result in assay [8], in assay [9], in [11], in assay [12], in assay [13] and in assay [15] was “inactive” in each case. The Potency entry in [16] is “inactive”. Besides, the Potency in assay [2] was 44.2 µM (active) and inactive. In [14], the call was inactive.
